# Assay results as given in the supplement of paper PMC7411054.
# Counter-ions that a name gives are not always drawn.
# Columns and labels:
# Test in all cases: lowest phenotypically active concentration; higher = less potent
# Settings in all cases: treatment time: 24 h
# [1] = system: A549-TUBA1B-RELA
# Outline: (§1)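 After 24 h at 0.3, 1, 3 or 9 µM, with four wells per treatment, fifteen gene-edited A549, HepG2 and WPMY1 reporter lines carrying BFP, GFP and RFP/FusionRed were imaged live. Each well's live-cell features were expressed relative to solvent control wells. Deviation required ≥3 of 4 wells past the 95th percentile of control Euclidean distances, and reproducibility a median replicate Pearson correlation over the 95th percentile of non-replicates. Phenotypic activity rested on both.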
# [2] = system: HepG2-ACTB-RAB5A
# Outline: as §1
# [3] = system: HepG2-TP53BP1-CLTA
# Outline: as §1
# [4] = system: WPMY1-TUBA1B-RELA
# Outline: as §1
# [5] = system: HepG2-CANX-COX4
# Outline: as §1
# [6] = system: HepG2-GM130-SQSTM1
# Outline: as §1
# [7] = system: HepG2-TUBA1B-RELA
# Outline: as §1
# [8] = system: WPMY1-TP53BP1-CLTA
# Outline: as §1
# [9] = system: A549-TP53BP1-CLTA
# Outline: as §1
# [10] = system: A549-CANX-COX4
# Outline: as §1
structure (smiles),measurement,setting,value
CC(C)(C)n1nc(-c2ccc(Cl)cc2)c2c(N)ncnc21,lowest phenotypically active concentration,[1],9 µM
same,lowest phenotypically active concentration,[2],3 µM
same,lowest phenotypically active concentration,[3],3 µM
O=C1c2c(O)cccc2Cc2cccc(O)c21 [anthralin],lowest phenotypically active concentration,[4],9 µM
CC(C)c1c(C(=O)Nc2ccccc2)c(-c2ccccc2)c(-c2ccc(F)cc2)n1CC[C@@H](O)C[C@@H](O)CC(=O)O [atorvastatin],lowest phenotypically active concentration,[2],3 µM
same,lowest phenotypically active concentration,[5],9 µM
same,lowest phenotypically active concentration,[6],3 µM
same,lowest phenotypically active concentration,[3],9 µM
same,lowest phenotypically active concentration,[7],3 µM
same,lowest phenotypically active concentration,[8],9 µM
same,lowest phenotypically active concentration,[4],3 µM
CCN1/C(=C/C(C)=O)Sc2ccc(O)cc21,lowest phenotypically active concentration,[9],9 µM
same,lowest phenotypically active concentration,[2],9 µM
same,lowest phenotypically active concentration,[8],9 µM
COc1ccc(CCc2nc3cc(-c4c(C)noc4C)ccc3n2C[C@H](C)N2CCOCC2)cc1Cl,lowest phenotypically active concentration,[2],3 µM
same,lowest phenotypically active concentration,[5],9 µM
same,lowest phenotypically active concentration,[6],9 µM
same,lowest phenotypically active concentration,[3],9 µM
same,lowest phenotypically active concentration,[7],9 µM
same,lowest phenotypically active concentration,[4],9 µM
Cc1cccc(C)c1OCC(C)N (centres undefined) [mexiletine],lowest phenotypically active concentration,[10],≤ 0.3 µM
same,lowest phenotypically active concentration,[9],≤ 0.3 µM
same,lowest phenotypically active concentration,[2],≤ 0.3 µM
O=C1NCCCc2c1oc1ccc(O)cc21,lowest phenotypically active concentration,[5],9 µM
same,lowest phenotypically active concentration,[7],9 µM
same,lowest phenotypically active concentration,[4],9 µM
CC(C)(C)c1ccc(S(=O)(=O)/C=C/C#N)cc1,lowest phenotypically active concentration,[6],9 µM
same,lowest phenotypically active concentration,[7],9 µM
same,lowest phenotypically active concentration,[8],9 µM
Cc1c[nH]c2ncnc(-c3ccc(NC(=O)N(CCO)c4ccccc4)cc3)c12,lowest phenotypically active concentration,[4],9 µM
Cn1cc(-c2ccc3nnc(Sc4ccc5ncccc5c4)n3n2)cn1,lowest phenotypically active concentration,[10],1 µM
same,lowest phenotypically active concentration,[9],1 µM
same,lowest phenotypically active concentration,[2],1 µM
COC(=O)C1=CO[C@@H](C)[C@H]2CN3CCc4c([nH]c5ccccc45)[C@@H]3C[C@H]12 [Ajmalicine hydrochloride],lowest phenotypically active concentration,[10],9 µM
same,lowest phenotypically active concentration,[2],9 µM
same,lowest phenotypically active concentration,[5],9 µM
same,lowest phenotypically active concentration,[3],9 µM
O=c1cc(N2CCOCC2)oc2c(-c3ccccc3)cccc12,lowest phenotypically active concentration,[9],9 µM
same,lowest phenotypically active concentration,[1],9 µM
same,lowest phenotypically active concentration,[2],9 µM
same,lowest phenotypically active concentration,[6],9 µM
same,lowest phenotypically active concentration,[3],9 µM
same,lowest phenotypically active concentration,[7],9 µM
same,lowest phenotypically active concentration,[8],9 µM
Cc1cccc(-c2nn(C(=S)Nc3ccccc3)cc2-c2ccnc3ccccc23)n1,lowest phenotypically active concentration,[10],9 µM
same,lowest phenotypically active concentration,[1],3 µM
same,lowest phenotypically active concentration,[2],9 µM
same,lowest phenotypically active concentration,[5],3 µM
same,lowest phenotypically active concentration,[6],9 µM
same,lowest phenotypically active concentration,[3],9 µM
same,lowest phenotypically active concentration,[7],9 µM
same,lowest phenotypically active concentration,[8],1 µM
same,lowest phenotypically active concentration,[4],9 µM
Cc1cccc(-c2n[nH]cc2-c2ccc(F)c(-c3cnn(CCO)c3)c2)n1,lowest phenotypically active concentration,[5],9 µM
same,lowest phenotypically active concentration,[3],9 µM
same,lowest phenotypically active concentration,[8],9 µM
same,lowest phenotypically active concentration,[4],9 µM
O=C(O/N=C1\c2ccccc2-c2nc3ccccc3nc21)c1ccco1,lowest phenotypically active concentration,[8],9 µM
same,lowest phenotypically active concentration,[4],3 µM
